These results are taken from PubChem BioAssay (NCATS).

Structures are written as SMILES. Records with an inconclusive call do not appear. Activity calls are given as the source filed them. Unless noted, calls follow the shape of the dose curve; as a rule, active = well fitted curve in the direction sought with a large enough effect; inconclusive = small, poorly fitted or top-dose-only effect, or another doubt; inactive = no such curve, though single readings can be large; an effect the other way counts as inactive or inconclusive.

A short description of test [1]: AP1 Signaling Pathway (AID 357; active = well fitted curve in either direction with a large enough effect, not every such curve was filed as active;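 also: ME-180 reporter cells stimulated with EGF at its EC50 level; % is scaled to controls: 0 for no effect and ±100 for the full control effect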). In short, it runs like this:
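Cells are seeded overnight, exposed to compound titrations and an EC50 level of EGF for 5 hours at 37 °C, then loaded with CCF4 dye for 2.5 hours. Beta-lactamase activity under the AP-1 element is read as a blue/green ratio.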

The nature of test [2]: NFAT Signaling Pathway (AID 444; active = well fitted curve in either direction with a large enough effect, not every such curve was filed as active;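 also: carbachol stimulus at about its EC50 of 1 µM final; % is scaled to controls: 0 for no effect and ±100 for the full control effect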). The note with it: Jurkat NFAT-bla M1, carbachol, beta-lactamase ratio, 5 h; at 38 µM (top of the series). The gist of the method: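 Jurkat cells carrying an NFAT-driven β-lactamase reporter and co-transfected muscarinic M1 receptor were treated with compound plus carbachol (1 uM final, an EC50 level) for 5 h at 37 °C. CCF4 loading followed for 1 h at RT; 460/530 nm ratio gave %activity.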

The nature of test [3]: Stat Signaling Pathway (AID 446; active = well fitted curve in either direction with a large enough effect, not every such curve was filed as active;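 also: ME-180 cervical cancer cells given 40 pM IL-6 alongside compound; SIE-controlled beta-lactamase reporter measured as 460/530 nm FRET emission ratio; % is scaled to controls: 0 for no effect and ±100 for the full control effect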). The gist of the method: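 Overnight-plated ME-180 cells bearing a STAT Inducible Element beta-lactamase reporter; 5 h co-exposure to compound and 40 pM IL-6; values normalized to 300 pM IL-6 and 125 nM JAK inhibitor controls.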
The target of test [4] is Glucocorticoid receptor (Homo sapiens) (UniProt P04150). Put plainly: GR-GFP Redistribution (AID 450;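 active = compounds whose dose series gives a full or clear partial fitted curve of increased nuclear translocation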; also: potency is read from the fitted curve at half-maximal effect). The conditions noted are these: U2OS GR-GFP nuclear translocation, laser cytometry, 2 h.
For test [5] the target is unchanged. Description: GR-EFC Redistribution (AID 451; calls by dose curve; also: potency is read from the fitted curve at half-maximal effect). The note with it: CHO-K1 GR-EFC translocation, beta-gal luminescence, 2 h. The gist of the method:
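CHO-K1 cells stably expressing nuclear-localized β-gal enzyme acceptor and GR fused C-terminally to the enzyme donor fragment; ligand-driven nuclear translocation restores β-gal by complementation. Compounds titrated up to 46 uM final, 2 h at 37 °C; luminescence read.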

Test [6] concerns the target Mitogen-activated protein kinase 10 (Mus musculus) (UniProt Q61831). Description: JNK3 AlphaScreen Assay (AID 530; active = well fitted curve in either direction with a large enough effect, not every such curve was filed as active;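 also: kinase came from lysate of stimulated human HepG2 cells; signal reports phosphorylation of biotinylated GST-cJun 1-79 at Ser73 with 10 µM ATP; % is scaled to controls: 0 for no effect and ±100 for the full control effect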). In short, it runs like this:
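Biotinylated GST-cJun(1-79) served as substrate for JNK3 in HepG2 lysates stimulated with IL-1beta and TNF-alpha. ATP was 10 uM final, pH 7.6. Ser73 phosphorylation was quantified by AlphaScreen (680 nm excitation).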
For orientation: Bead proximity is the source of the signal in Alpha formats.

For test [7], the target named is 3',5'-cyclic-AMP phosphodiesterase 4B (Homo sapiens) (UniProt Q07343). Description: qHTS Assay for Inhibitors of PDE-IV (AID 607; active = well fitted activation curve with a large enough effect in the main read-out, with a control signal flat, not every such curve was filed as active; also: % of control where 0% means no effect). The gist of the method:
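Live HEK293 cells with a modified cyclic nucleotide-gated (CNG) channel report intracellular cAMP via membrane-potential dye fluorescence (ex 535/em 590 nm). Endogenous PDE-IV was targeted. Compounds were tested at up to 22.9 uM final; RO 20-1724 100 uM served as control.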
For orientation: Quantitative high-throughput screening tests each substance at several concentrations.

Test [8] deals with Guanine nucleotide-binding protein G(i) subunit alpha-1 (Homo sapiens) (UniProt P63096). Put plainly: qHTS Assay for Inhibitors of RGS12 GoLoco Motif Activity (Green Fluorophore) (AID 879).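 Also: 0% = labeled peptide with Gαi1 and full inhibition = labeled peptide alone without protein; negative values mean loss of peptide binding seen as reduced polarization.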 The gist of the method: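 A drop in FITC polarization marked displacement of the FITC-tagged RGS12 GoLoco peptide (10 nM) from Gαi1 (50 nM). Compounds were incubated 10 min at room temperature in Tris pH 7.5 buffer containing 150 mM NaCl, 0.1 mM GDP and 0.05% NP40; unlabeled peptide titration served as control.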

Test [9] deals with Cytochrome P450 2D6 (Homo sapiens) (UniProt P10635). Description: qHTS Assay for Inhibitors and Substrates of Cytochrome P450 2D6 (AID 891).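 Also: luciferin methyl ether substrate demethylated by CYP2D6 with NADPH regeneration; % is scaled to controls: 0 for no effect and ±100 for the full control effect; nearly all actives have a fitted effect of over 60% in size.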 The gist of the method: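 Luminescent read-out of luciferin formed by 5 nM human CYP2D6 demethylating 30 uM Luciferin-ME EGE (Km level) over 60 min at room temperature after NADPH regeneration addition. Data normalized to full inhibition by 1.43 uM quinidine.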

Test [10] in a line: qHTS Assay for Identification of Small Molecule Agonists for Thrombopoietin (TPO) Signaling Pathway (AID 917). Also: % is scaled to controls: 0 for no effect and ±100 for the full control effect. The gist of the method: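 Quantitative HTS for pathway activators: compounds were pin-transferred onto IL-3-starved Ba/F3 cells expressing human TPO receptor, TPO was added at its EC50 (26 pM final), and after 24 hrs at 37 C reporter luciferase was measured.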
Test [11] deals with Muscarinic acetylcholine receptor M1 (Rattus norvegicus) (UniProt P08482). Description: qHTS Assay for Antagonists of Acetylcholine Muscarinic M1 Receptor: Kinetic Measurement of Intracellular Calcium Response (AID 943).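 Also: Fluo-4 calcium signal as peak divided by basal fluorescence over 4 min; nearly all actives have a fitted effect of over 75% in size.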 The gist of the method: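 Quantitative HTS in CHO-M1 (rat receptor) cells: 10 min compound exposure ahead of 100 nM carbachol, Fluo-4 fluorescence followed 4 min, value expressed as peak-to-basal ratio.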

Test [12] shares this target. Put plainly: qHTS Assay for Antagonists of Acetylcholine Muscarinic M1 Receptor: Measurement of IP-One Response (AID 944). Also: nearly all actives have a fitted effect of over 75% in size. In short, it runs like this: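 Antagonism was measured as loss of carbachol-driven (EC80) IP1 accumulation in CHO cells carrying rat M1, using a homogeneous IP-One TR-FRET kit read at 620 and 665 nm.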
The target in test [13] is Pyruvate kinase (Leishmania mexicana) (UniProt Q27686). Description: qHTS Validation Assay for Inhibitors of Leishmania Mexicana Pyruvate Kinase (AID 945).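 Also: 0% = DMSO only neutral control wells.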 The gist of the method:
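Mutant LmPYK (E451W), 0.2 nM, plus 0.5 mM PEP and 0.1 mM ADP in 50 mM imidazole pH 7.2 containing 0.01% Tween 20 and 0.05% BSA. Incubated 1 h at room temperature; luminescence via PKLight, normalized to DMSO.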

In test [14] the target is Alpha-galactosidase (Coffea arabica) (UniProt Q42656). Put plainly: Counterscreen for Glucocerebrosidase Inhibitors: qHTS Assay for Coffee Bean alpha-Galactosidase at pH 4.5 (AID 957).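 Also: plate controls were enzyme alone for no effect and no enzyme for full effect.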 The gist of the method: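 Quantitative HTS of compounds (0.7 nM to 77 uM) against coffee bean alpha-galactosidase at pH 4.5, measuring 4-methylumbelliferone fluorescence released from 80 uM substrate.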
On the technique in general: The purpose of a counterscreen is to sort out artefacts and off-target activity.

The target in test [15] is Alpha-galactosidase A (Homo sapiens) (UniProt P06280). Put plainly: Counterscreen for Glucocerebrosidase Inhibitors: qHTS Assay for Human alpha-Galactosidase at pH 4.5 (AID 992). Also: 0% is about no effect. The gist of the method: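 Each compound is preincubated briefly with 2 nM enzyme before substrate addition (80 uM); plates then sit 20 min at ambient temperature, are quenched with 1M NaOH/1M glycine, and read fluorometrically.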

For test [16], the target named is alpha-glucosidase (Oryza sativa, rice) (UniProt Q653V4). Description: Counterscreen for Glucocerebrosidase Inhibitors: qHTS Assay for Rice alpha-Glucosidase at pH 5.0 (AID 997).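 Also: 0% = full activity with enzyme and -100% = basal without enzyme.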 The gist of the method: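 Endpoint fluorogenic assay at pH 5.0: compounds (0.7 nM to 77 uM) titrated against 4 nM rice enzyme and 400 uM 4-MU-alpha-glucoside for 20 min at room temperature; NaOH/glycine stop, read ex 365/em 440 nm, Hill-fitted AC50.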

In test [17] the target is Alpha-galactosidase (Coffea arabica) (UniProt Q42656). Description: Counterscreen for Glucocerebrosidase Inhibitors: qHTS Assay for Coffee Bean alpha-Galactosidase at pH 5.9 (AID 998).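 Also: plate controls were uninhibited enzyme for no effect and no-enzyme basal signal for full effect.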 In short, it runs like this: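 In 50 mM citric acid pH 5.9 with 0.005% Tween-20, coffee bean enzyme hydrolyses 80 uM 4-MU alpha-D-galactopyranoside over 20 min at RT. Activity is normalized to controls; AC50 comes from Hill-modelled concentration-response data.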

Test [18] can be described thus: qHTS Assay for Lipid Storage Modulators (AID 1519; calls by dose curve). The conditions noted are these: Drosophila S3 cells, BODIPY lipid droplet/cell ratio, laser cytometry, cells loaded with oleic acid. The gist of the method: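 Cells seeded at 5,000 per well were treated with compounds over a concentration series and loaded with oleic acid (400 uM, as added). Lipid droplet fluorescence (488 nm excitation, 500-530 nm channel) was read by laser-scanning cytometry and normalized to 20 uM Triacsin C.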

The target in test [19] is DNA dC->dU-editing enzyme APOBEC-3G (Homo sapiens) (UniProt Q9HC16). Description: qHTS for inhibitors of Vif-A3G interactions: Validation (AID 588379). Also: 0% is about no effect. The gist of the method: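 Yellow fluorescence (Ex 488, Em 500-530) of Vif-coexpressing HeLa A3G-eYFP cells, scanned by Acumen cytometer, reports blocked A3G degradation. Cells plated at 700/well overnight at 37 deg C before compound addition, then a further overnight compound incubation at 37 deg C.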

In test [20] the test system is Zika virus NS2B-NS3 protease. Description: Primary screen GU AMC qHTS for Zika virus inhibitors (AID 1347154).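 Also: 0% = no-inhibitor control and -100% = no-enzyme control; nearly all actives have a fitted effect of over 70% in size.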 In short, it runs like this: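 Unlinked Zika NS2B hydrophilic domain/NS3 protease domain noncovalent complex (25 nM final) in 10 mM Tris-HCl pH 8.0, 0.01% Tween 20, with AMC peptide substrate. Fluorescence (ex 340, em 450 nm) change over 15 min, room temperature; percent inhibition fitted to 4-parameter Hill equation.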

Test [21] is described as follows: Primary qHTS for small molecule stabilizers of the endoplasmic reticulum resident proteome: Secreted ER Calcium Modulated Protein (SERCaMP) assay (AID 1508630). Also: % is scaled to controls: 0 for no effect and ±100 for the full control effect. In short, it runs like this: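 The SH-SY5Y reporter protocol was run at 3 concentrations up to 38.3 uM (primary) or 11 concentrations (follow-up): 16 h compound, 100 nM thapsigargin for 4 h, then extracellular luciferase luminescence.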

Chain of Glucocorticoid receptor (Homo sapiens) (P04150 whole entry, looked up): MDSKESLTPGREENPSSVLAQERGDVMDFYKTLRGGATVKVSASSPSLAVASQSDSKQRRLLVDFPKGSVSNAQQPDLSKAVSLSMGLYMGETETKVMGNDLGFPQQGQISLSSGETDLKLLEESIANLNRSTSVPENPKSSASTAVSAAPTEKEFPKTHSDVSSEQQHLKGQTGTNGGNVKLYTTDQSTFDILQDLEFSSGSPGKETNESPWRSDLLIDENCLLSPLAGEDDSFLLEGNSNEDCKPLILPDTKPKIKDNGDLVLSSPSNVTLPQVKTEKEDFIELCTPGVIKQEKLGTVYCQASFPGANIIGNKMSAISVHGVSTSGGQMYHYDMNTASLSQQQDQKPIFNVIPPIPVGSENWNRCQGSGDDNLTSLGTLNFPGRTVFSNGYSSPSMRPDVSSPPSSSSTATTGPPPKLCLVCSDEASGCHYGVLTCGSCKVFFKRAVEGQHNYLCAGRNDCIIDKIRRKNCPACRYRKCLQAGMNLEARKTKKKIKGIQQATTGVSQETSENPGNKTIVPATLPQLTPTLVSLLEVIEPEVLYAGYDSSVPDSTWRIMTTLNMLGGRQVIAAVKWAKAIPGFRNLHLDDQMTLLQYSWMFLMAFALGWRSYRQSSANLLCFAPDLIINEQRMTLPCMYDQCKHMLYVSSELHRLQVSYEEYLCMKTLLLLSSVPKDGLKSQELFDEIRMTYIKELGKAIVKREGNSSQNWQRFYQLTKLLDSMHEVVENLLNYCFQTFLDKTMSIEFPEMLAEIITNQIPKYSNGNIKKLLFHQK
Chain of Alpha-galactosidase (Coffea arabica) (Q42656 whole entry, looked up): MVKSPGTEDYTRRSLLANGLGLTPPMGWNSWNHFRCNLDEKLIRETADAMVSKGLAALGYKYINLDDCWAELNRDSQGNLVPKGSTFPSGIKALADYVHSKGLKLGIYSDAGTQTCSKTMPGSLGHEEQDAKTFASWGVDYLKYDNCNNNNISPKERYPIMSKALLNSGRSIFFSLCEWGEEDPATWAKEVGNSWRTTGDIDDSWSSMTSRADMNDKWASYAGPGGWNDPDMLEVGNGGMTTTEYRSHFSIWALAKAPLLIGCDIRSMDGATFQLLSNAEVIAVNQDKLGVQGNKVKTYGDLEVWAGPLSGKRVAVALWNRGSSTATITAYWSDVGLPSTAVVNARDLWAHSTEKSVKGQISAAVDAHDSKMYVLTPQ
Chain of Muscarinic acetylcholine receptor M1 (Rattus norvegicus) (P08482 whole entry, looked up): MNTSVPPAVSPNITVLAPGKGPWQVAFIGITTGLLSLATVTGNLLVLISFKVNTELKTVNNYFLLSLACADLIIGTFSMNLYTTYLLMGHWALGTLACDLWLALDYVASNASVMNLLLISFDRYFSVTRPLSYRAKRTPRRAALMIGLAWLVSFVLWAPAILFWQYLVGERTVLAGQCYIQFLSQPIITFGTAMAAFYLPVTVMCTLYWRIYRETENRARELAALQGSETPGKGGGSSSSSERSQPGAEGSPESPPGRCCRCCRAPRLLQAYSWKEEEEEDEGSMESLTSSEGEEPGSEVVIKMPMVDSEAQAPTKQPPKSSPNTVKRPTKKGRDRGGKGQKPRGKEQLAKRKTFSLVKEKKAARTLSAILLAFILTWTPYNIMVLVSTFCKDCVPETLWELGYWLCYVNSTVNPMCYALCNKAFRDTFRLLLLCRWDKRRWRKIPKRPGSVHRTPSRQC
Chain of 3',5'-cyclic-AMP phosphodiesterase 4B (Homo sapiens) (Q07343 whole entry, looked up): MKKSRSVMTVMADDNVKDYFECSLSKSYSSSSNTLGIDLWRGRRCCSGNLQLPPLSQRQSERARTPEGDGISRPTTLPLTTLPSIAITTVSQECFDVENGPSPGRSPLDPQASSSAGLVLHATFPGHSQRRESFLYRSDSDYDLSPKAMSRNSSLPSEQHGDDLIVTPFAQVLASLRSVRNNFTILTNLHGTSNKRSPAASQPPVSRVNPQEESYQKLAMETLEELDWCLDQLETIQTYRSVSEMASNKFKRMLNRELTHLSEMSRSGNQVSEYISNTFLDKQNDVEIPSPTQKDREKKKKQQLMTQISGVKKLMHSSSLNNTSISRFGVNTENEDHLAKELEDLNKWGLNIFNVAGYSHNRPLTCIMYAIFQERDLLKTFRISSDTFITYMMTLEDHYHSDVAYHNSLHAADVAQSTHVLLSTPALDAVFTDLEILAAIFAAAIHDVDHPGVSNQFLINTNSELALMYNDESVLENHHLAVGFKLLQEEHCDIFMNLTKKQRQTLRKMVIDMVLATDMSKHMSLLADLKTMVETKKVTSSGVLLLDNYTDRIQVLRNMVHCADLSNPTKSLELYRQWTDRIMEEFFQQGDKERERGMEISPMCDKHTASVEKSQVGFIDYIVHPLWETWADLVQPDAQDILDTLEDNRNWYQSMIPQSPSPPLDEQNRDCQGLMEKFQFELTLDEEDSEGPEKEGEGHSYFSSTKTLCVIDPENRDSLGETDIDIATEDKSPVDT
Chain of Pyruvate kinase (Leishmania mexicana) (Q27686 2-499 E452W): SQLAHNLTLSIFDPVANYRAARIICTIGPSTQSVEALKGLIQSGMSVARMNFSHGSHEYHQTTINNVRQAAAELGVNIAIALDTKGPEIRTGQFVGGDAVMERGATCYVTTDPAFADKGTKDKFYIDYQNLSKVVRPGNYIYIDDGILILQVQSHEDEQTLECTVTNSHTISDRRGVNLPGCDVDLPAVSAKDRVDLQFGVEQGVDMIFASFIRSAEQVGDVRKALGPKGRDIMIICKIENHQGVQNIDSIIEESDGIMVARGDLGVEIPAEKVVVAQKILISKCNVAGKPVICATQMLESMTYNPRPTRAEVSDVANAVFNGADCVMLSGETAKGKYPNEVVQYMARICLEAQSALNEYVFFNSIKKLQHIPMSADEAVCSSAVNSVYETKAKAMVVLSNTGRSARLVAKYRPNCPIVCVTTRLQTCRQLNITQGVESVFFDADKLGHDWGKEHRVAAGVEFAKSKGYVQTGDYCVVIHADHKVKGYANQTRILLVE
Chain of DNA dC->dU-editing enzyme APOBEC-3G (Homo sapiens) (Q9HC16 whole entry, looked up): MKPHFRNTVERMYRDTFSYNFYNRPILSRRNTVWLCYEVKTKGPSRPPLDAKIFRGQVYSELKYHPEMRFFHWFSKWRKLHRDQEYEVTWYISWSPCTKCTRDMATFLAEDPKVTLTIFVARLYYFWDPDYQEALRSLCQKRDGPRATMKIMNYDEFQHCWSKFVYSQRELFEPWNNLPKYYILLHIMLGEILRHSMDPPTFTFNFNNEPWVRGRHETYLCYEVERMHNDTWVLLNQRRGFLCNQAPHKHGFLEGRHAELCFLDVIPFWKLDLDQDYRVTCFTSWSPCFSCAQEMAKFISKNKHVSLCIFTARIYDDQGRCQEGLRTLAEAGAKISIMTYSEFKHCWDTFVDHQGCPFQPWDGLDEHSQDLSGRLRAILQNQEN
Chain of Cytochrome P450 2D6 (Homo sapiens) (P10635 whole entry, looked up): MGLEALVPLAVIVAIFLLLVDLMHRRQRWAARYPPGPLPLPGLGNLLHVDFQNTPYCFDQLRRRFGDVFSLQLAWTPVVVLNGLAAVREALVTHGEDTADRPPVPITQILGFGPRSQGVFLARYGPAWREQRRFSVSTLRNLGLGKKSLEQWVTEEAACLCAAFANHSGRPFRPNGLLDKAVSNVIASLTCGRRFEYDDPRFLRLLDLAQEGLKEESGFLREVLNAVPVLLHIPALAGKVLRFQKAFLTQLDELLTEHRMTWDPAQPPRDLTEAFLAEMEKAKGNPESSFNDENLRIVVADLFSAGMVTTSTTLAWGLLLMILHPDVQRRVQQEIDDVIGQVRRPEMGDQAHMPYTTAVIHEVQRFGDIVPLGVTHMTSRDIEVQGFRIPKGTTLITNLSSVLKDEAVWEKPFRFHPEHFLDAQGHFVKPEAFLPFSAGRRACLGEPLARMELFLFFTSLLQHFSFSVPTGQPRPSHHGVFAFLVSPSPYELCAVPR
Chain of Guanine nucleotide-binding protein G(i) subunit alpha-1 (Homo sapiens) (P63096 whole entry, looked up): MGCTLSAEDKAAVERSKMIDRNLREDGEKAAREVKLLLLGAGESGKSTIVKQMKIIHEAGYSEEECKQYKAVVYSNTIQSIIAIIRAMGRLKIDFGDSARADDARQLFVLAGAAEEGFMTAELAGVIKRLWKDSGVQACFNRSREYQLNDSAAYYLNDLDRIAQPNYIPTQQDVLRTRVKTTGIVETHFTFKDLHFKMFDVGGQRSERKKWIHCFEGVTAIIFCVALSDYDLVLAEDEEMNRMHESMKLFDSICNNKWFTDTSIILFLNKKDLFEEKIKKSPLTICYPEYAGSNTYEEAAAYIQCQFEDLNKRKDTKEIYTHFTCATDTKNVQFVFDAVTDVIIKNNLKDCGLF
Chain of Alpha-galactosidase A (Homo sapiens) (P06280 whole entry, looked up): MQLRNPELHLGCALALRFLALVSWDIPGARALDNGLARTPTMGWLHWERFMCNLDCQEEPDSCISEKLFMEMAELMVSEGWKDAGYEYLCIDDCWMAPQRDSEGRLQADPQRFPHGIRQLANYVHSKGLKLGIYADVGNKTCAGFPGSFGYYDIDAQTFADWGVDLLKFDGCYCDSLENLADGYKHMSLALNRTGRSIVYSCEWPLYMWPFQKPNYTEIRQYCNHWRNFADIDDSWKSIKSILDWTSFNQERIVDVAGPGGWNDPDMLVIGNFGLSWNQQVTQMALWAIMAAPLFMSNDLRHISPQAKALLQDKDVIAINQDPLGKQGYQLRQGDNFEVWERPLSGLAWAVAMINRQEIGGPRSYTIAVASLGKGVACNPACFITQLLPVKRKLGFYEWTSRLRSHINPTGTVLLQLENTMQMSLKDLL

Take `CC(C)(C)c1o[nH]c(=O)c1C[C@H](N)C(=O)O`: the outcome in [1], in test [3], in [6], in test [8], in test [10] and in test [13] was inactive. Also, the compound was classed as inactive in [14], in test [15], in test [16] and in [17]. For the same compound, the activity change, negative = inhibition is -2.55% (inactive) in test [2] and 1.88% (inactive) in [18] (at 57.5 µM (top of the series)). Besides, the Potency in test [4] and in [5] was > 46 µM (inactive) throughout. For the same compound, the Potency entry in test [7], in test [9], in [11], in [12], in [19] and in [20] was “inactive” in each case. Moreover, the Potency entry in test [21] is “inactive”. The max response in test [18] (measured here: cell count channel max response) was -7.92%; in [18] (measured here: lipid channel max response), -7.95%.

In the case of `COc1ccc(C(=O)O[C@H]2CC[C@@]3(C)C4CCC5[C@]6(O)C[C@H](O)[C@@]7(O)C(CN8C[C@@H](C)CC[C@H]8[C@@]7(C)O)[C@]6(O)C[C@@]53O[C@@]42O)cc1OC` (some centres not stated), the Potency result in test [20] and in test [21] was “inactive” each time.

As for `C[C@@H]1O[C@H](C[N+](C)(C)C)C[C@@H]1O`, the Potency entry in test [20] and in test [21] was “inactive” each time.
